# ± gives the standard deviation of the averaged measurements.
# Test system: PC9
# Experiment: area under confluence curve of osimertinib + compound combination regimen (DTP regrowth); compare to osimertinib-only DTP control AUC of the same experiment (AUC (confluence x time, arbitrary))
# Experimental: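 compare to osimertinib-only DTP control AUC of the same experiment; Long-term drug-tolerant persister (DTP) screen in EGFR-mutant NSCLC cell lines in 48-well plates. The test compound was given at one fixed dose with osimertinib, either upfront (from day 0 to the DTP stage at 10-21 days, then drug-free medium) or sequentially (osimertinib alone to the DTP stage, then the test compound). IncuCyte confluence was tracked until osimertinib-only controls regrew, and AUC was computed in Prism. AUC scale depends on experiment duration, so each row carries the same-experiment osimertinib-only DTP and DMSO control AUCs; combination activity = control minus combo AUC. Osimertinib dose not stated.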
# [1] = test compound dose 1000 nM, dosing schedule: sequential, osimertinib-only DTP control AUC in same experiment: 15163, DMSO control AUC in same experiment: 28684
# [2] = test compound dose 1000 nM, dosing schedule: upfront, osimertinib-only DTP control AUC in same experiment: 21337, DMSO control AUC in same experiment: 28684
structure (smiles),measurement,setting,value
Cn1cc(CNCC2CCN(c3ncc(C(=O)NO)cn3)CC2)c2ccccc21 [Quisinostat] + C=CC(=O)Nc1cc(Nc2nccc(-c3cn(C)c4ccccc34)n2)c(OC)cc1N(C)CCN(C)C [osimertinib],area under confluence curve,"test compound dose 10 nM, dosing schedule: sequential, osimertinib-only DTP control AUC in same experiment: 10175, DMSO control AUC in same experiment: 27958",2060
same,area under confluence curve,"test compound dose 10 nM, dosing schedule: sequential, osimertinib-only DTP control AUC in same experiment: 13992, DMSO control AUC in same experiment: 30002",4770
same,area under confluence curve,"test compound dose 10 nM, dosing schedule: sequential, osimertinib-only DTP control AUC in same experiment: 14708, DMSO control AUC in same experiment: 21341",2700
same,area under confluence curve,"test compound dose 10 nM, dosing schedule: upfront, osimertinib-only DTP control AUC in same experiment: 16134, DMSO control AUC in same experiment: 27958",1380
same,area under confluence curve,"test compound dose 10 nM, dosing schedule: upfront, osimertinib-only DTP control AUC in same experiment: 21313, DMSO control AUC in same experiment: 21341",6010
same,area under confluence curve,"test compound dose 10 nM, dosing schedule: upfront, osimertinib-only DTP control AUC in same experiment: 22377, DMSO control AUC in same experiment: 30002",4720
CNC(=O)c1cccc(-c2ccc3c(N4CCOC[C@@H]4C)nc(N4CCOC[C@@H]4C)nc3n2)c1 + C=CC(=O)Nc1cc(Nc2nccc(-c3cn(C)c4ccccc34)n2)c(OC)cc1N(C)CCN(C)C [osimertinib],area under confluence curve,"test compound dose 100 nM, dosing schedule: sequential, osimertinib-only DTP control AUC in same experiment: 13052, DMSO control AUC in same experiment: 28334",6580
same,area under confluence curve,"test compound dose 100 nM, dosing schedule: upfront, osimertinib-only DTP control AUC in same experiment: 17920, DMSO control AUC in same experiment: 28334",14800
Nc1ccc(/C=C/C(=O)NCc2cc3cc(-c4ccc(C(=O)N5CCC(F)(F)CC5)cc4)cc(-c4ccc(F)cc4)c3o2)cn1 + C=CC(=O)Nc1cc(Nc2nccc(-c3cn(C)c4ccccc34)n2)c(OC)cc1N(C)CCN(C)C [osimertinib],area under confluence curve,"test compound dose 100 nM, dosing schedule: sequential, osimertinib-only DTP control AUC in same experiment: 14258, DMSO control AUC in same experiment: 21913",6800
same,area under confluence curve,"test compound dose 100 nM, dosing schedule: upfront, osimertinib-only DTP control AUC in same experiment: 21499, DMSO control AUC in same experiment: 21913",12200
Nc1nc(Nc2ccc3c(c2)CCC(N2CCCC2)CC3)nn1-c1cc2c(nn1)-c1ccccc1CCC2 (stereo not given) + C=CC(=O)Nc1cc(Nc2nccc(-c3cn(C)c4ccccc34)n2)c(OC)cc1N(C)CCN(C)C [osimertinib],area under confluence curve,"test compound dose 300 nM, dosing schedule: sequential, osimertinib-only DTP control AUC in same experiment: 11273, DMSO control AUC in same experiment: 20197",6530
same,area under confluence curve,"test compound dose 300 nM, dosing schedule: sequential, osimertinib-only DTP control AUC in same experiment: 29087, DMSO control AUC in same experiment: 30008",12100
same,area under confluence curve,"test compound dose 300 nM, dosing schedule: upfront, osimertinib-only DTP control AUC in same experiment: 13449, DMSO control AUC in same experiment: 20197",7530
same,area under confluence curve,"test compound dose 300 nM, dosing schedule: upfront, osimertinib-only DTP control AUC in same experiment: 34430, DMSO control AUC in same experiment: 30008",11700
Oc1nc(-c2ccc(C(F)(F)F)cc2)nc2c1CSCC2 + C=CC(=O)Nc1cc(Nc2nccc(-c3cn(C)c4ccccc34)n2)c(OC)cc1N(C)CCN(C)C [osimertinib],area under confluence curve,"test compound dose 300 nM, dosing schedule: sequential, osimertinib-only DTP control AUC in same experiment: 12502, DMSO control AUC in same experiment: 49143",9570
same,area under confluence curve,"test compound dose 300 nM, dosing schedule: upfront, osimertinib-only DTP control AUC in same experiment: 28310, DMSO control AUC in same experiment: 49143",8680
C[C@@H](Nc1cc(F)cc(F)c1)c1cc(C(=O)N(C)C)cc2c(=O)cc(N3CCOCC3)oc12 + C=CC(=O)Nc1cc(Nc2nccc(-c3cn(C)c4ccccc34)n2)c(OC)cc1N(C)CCN(C)C [osimertinib],area under confluence curve,"test compound dose 1000 nM, dosing schedule: sequential, osimertinib-only DTP control AUC in same experiment: 1963, DMSO control AUC in same experiment: 30580",1970 ± 150
same,area under confluence curve,"test compound dose 1000 nM, dosing schedule: sequential, osimertinib-only DTP control AUC in same experiment: 10725, DMSO control AUC in same experiment: 30578",4550
same,area under confluence curve,"test compound dose 1000 nM, dosing schedule: sequential, osimertinib-only DTP control AUC in same experiment: 12535, DMSO control AUC in same experiment: 43316",4790
same,area under confluence curve,[1],5770
same,area under confluence curve,"test compound dose 1000 nM, dosing schedule: upfront, osimertinib-only DTP control AUC in same experiment: 8618, DMSO control AUC in same experiment: 30580",4780 ± 250
same,area under confluence curve,"test compound dose 1000 nM, dosing schedule: upfront, osimertinib-only DTP control AUC in same experiment: 10245, DMSO control AUC in same experiment: 30578",8450
same,area under confluence curve,"test compound dose 1000 nM, dosing schedule: upfront, osimertinib-only DTP control AUC in same experiment: 15354, DMSO control AUC in same experiment: 43316",8140
same,area under confluence curve,[2],7910
CN1CCN(c2nc(C3=C(c4c[nH]c5ccccc45)C(=O)NC3=O)c3ccccc3n2)CC1 [Sotrastaurin] + C=CC(=O)Nc1cc(Nc2nccc(-c3cn(C)c4ccccc34)n2)c(OC)cc1N(C)CCN(C)C [osimertinib],area under confluence curve,"test compound dose 1000 nM, dosing schedule: sequential, osimertinib-only DTP control AUC in same experiment: 10175, DMSO control AUC in same experiment: 27958",9060
same,area under confluence curve,"test compound dose 1000 nM, dosing schedule: upfront, osimertinib-only DTP control AUC in same experiment: 16134, DMSO control AUC in same experiment: 27958",10800
O=C(N[C@@H](C1CC1)C(F)(F)F)c1cc(-c2cnn3cc(-c4ccc(F)cc4)cnc23)cs1 + C=CC(=O)Nc1cc(Nc2nccc(-c3cn(C)c4ccccc34)n2)c(OC)cc1N(C)CCN(C)C [osimertinib],area under confluence curve,"test compound dose 1000 nM, dosing schedule: sequential, osimertinib-only DTP control AUC in same experiment: 10206, DMSO control AUC in same experiment: 18733",9160
same,area under confluence curve,"test compound dose 1000 nM, dosing schedule: upfront, osimertinib-only DTP control AUC in same experiment: 17072, DMSO control AUC in same experiment: 18733",16800
COc1nn(C)cc1Nc1nccc(-c2c[nH]c3c(NC(=O)[C@@H](C)N4CCN(C)CC4)cccc23)n1 + C=CC(=O)Nc1cc(Nc2nccc(-c3cn(C)c4ccccc34)n2)c(OC)cc1N(C)CCN(C)C [osimertinib],area under confluence curve,"test compound dose 1000 nM, dosing schedule: sequential, osimertinib-only DTP control AUC in same experiment: 10968, DMSO control AUC in same experiment: 21594",8030
same,area under confluence curve,"test compound dose 1000 nM, dosing schedule: upfront, osimertinib-only DTP control AUC in same experiment: 17834, DMSO control AUC in same experiment: 21594",15000
O=C(CCCCCCC(=O)Nc1ccccc1)NO [Vorinostat] + C=CC(=O)Nc1cc(Nc2nccc(-c3cn(C)c4ccccc34)n2)c(OC)cc1N(C)CCN(C)C [osimertinib],area under confluence curve,"test compound dose 1000 nM, dosing schedule: sequential, osimertinib-only DTP control AUC in same experiment: 12065, DMSO control AUC in same experiment: 48219",7830
same,area under confluence curve,"test compound dose 1000 nM, dosing schedule: sequential, osimertinib-only DTP control AUC in same experiment: 14002, DMSO control AUC in same experiment: 31239",6670
same,area under confluence curve,"test compound dose 1000 nM, dosing schedule: upfront, osimertinib-only DTP control AUC in same experiment: 22175, DMSO control AUC in same experiment: 31239",7410
same,area under confluence curve,"test compound dose 1000 nM, dosing schedule: upfront, osimertinib-only DTP control AUC in same experiment: 22645, DMSO control AUC in same experiment: 48219",10400
O=C(c1cc(Cc2n[nH]c(=O)c3ccccc23)ccc1F)N1CCN(C(=O)C2CC2)CC1 [Olaparib] + C=CC(=O)Nc1cc(Nc2nccc(-c3cn(C)c4ccccc34)n2)c(OC)cc1N(C)CCN(C)C [osimertinib],area under confluence curve,"test compound dose 1000 nM, dosing schedule: sequential, osimertinib-only DTP control AUC in same experiment: 15001, DMSO control AUC in same experiment: 22064",7460
same,area under confluence curve,"test compound dose 1000 nM, dosing schedule: sequential, osimertinib-only DTP control AUC in same experiment: 15044, DMSO control AUC in same experiment: 30604",12600
same,area under confluence curve,"test compound dose 1000 nM, dosing schedule: upfront, osimertinib-only DTP control AUC in same experiment: 20672, DMSO control AUC in same experiment: 30604",16600
same,area under confluence curve,"test compound dose 1000 nM, dosing schedule: upfront, osimertinib-only DTP control AUC in same experiment: 24924, DMSO control AUC in same experiment: 22064",18600
COc1cc2nc(C)nc(N[C@H](C)c3cc(N)cc(C(F)(F)F)c3)c2cc1O[C@H]1CCOC1 + C=CC(=O)Nc1cc(Nc2nccc(-c3cn(C)c4ccccc34)n2)c(OC)cc1N(C)CCN(C)C [osimertinib],area under confluence curve,[1],11600
same,area under confluence curve,[2],11000
